Lassa entry inh: inhibitors of Lassa virus binding or cell entry. Potency, µM (doses to about 37.9 µM), without a hit: at the top dose activity change, negative = inhibition, hits mostly inhibitors. AID 540256. Lassa virus pseudotype entry inhibition, cell reporter. hit rate 1.2% among 300,000; calls by dose curve; tested in HEK293 cells; further: potency means the concentration at half of the fitted maximal effect; on the % scale 0 is the no-effect control and ±100 the full control effect; nearly all actives have a fitted effect of over 50% in size
FMDV inh: blocks foot and mouth disease virus. hit rate 1.2% among 410,000. Potency, µM (top dose mostly 57.9 µM), for inactives: at the highest dose activity change, negative = inhibition, most hits filed as inhibitors. FMDV antiviral cell-based qHTS. AID 1159524; calls by dose curve; tested in HEK293T cells; further: read-out not given here; potency means the concentration at half of the fitted maximal effect; on the % scale 0 is the no-effect control and ±100 the full control effect; nearly all actives have a fitted effect of over 45% in size
HCV inh: blocks hepatitis C virus. Huh7.5.1 HCVcc-Cre infection, luciferase reporter, 44 h. Potency, µM (titrated, usually from 41.8 µM), without a hit: at the top dose activity change, negative = inhibition, usual class: inhibitors. hit rate 3.4% among 340,000. AID 651820; active means well fitted inhibition curve with a large enough effect; inconclusive means small, poorly fitted or top-dose-only effect, or another doubt; inactive means no such curve, though single readings can be large or run the other way; further: potency means the concentration at half of the fitted maximal effect; on the % scale 0 is the no-effect control and ±100 the full control effect
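Whole-lifecycle infectious HCVcc-Cre system; cells 1,000/well, compound then virus (~0.5 moi) added 4 h after plating, 44 h culture. Luciferase read 15 sec following 15 min substrate incubation, room temp.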
HCMV antiviral: blocks human cytomegalovirus replication | HFF cells, HCMV-luciferase reporter, 72 h; hits give low values | activity change, negative = inhibition, % at 57.5 µM | hit rate 4.5% among 410,000 | AID 1259415; in the data active means activity change below about -60%; inconclusive means no clear call, values can overlap the other calls; inactive means above about -39%; further: on the % scale 0 is the no-effect control and ±100 the full control effect
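Human foreskin fibroblasts infected with luciferase-reporter HCMV at MOI 1 PFU/cell, compounds at two doses. Luciferase measured 72 h post infection; normalized to buffer-only basal and Salinomycin (10uM) controls.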
Marburg entry inh: blocks Marburg virus binding to or entry into cells. Potency, µM (series often up to 37.8 µM), for the others: top-dose activity change, negative = inhibition, hits mostly inhibitors. AID 540276. Marburg virus pseudotyped entry inhibition, cell reporter. hit rate 1.8% among 300,000; calls by dose curve; tested in HEK293 cells; further: potency means the concentration at half of the fitted maximal effect; on the % scale 0 is the no-effect control and ±100 the full control effect
SARS PLpro yeast: inhibitors of SARS-CoV papain-like protease in yeast. S. cerevisiae expressing SARS-CoV PLpro, growth rescue. hit rate 0.19% among 330,000. Potency, µM (top dose mostly 32.9 µM), for the others: at the highest dose activity, positive = growth rescue, most hits filed as activators; calls by dose curve; further: potency means the concentration at half of the fitted maximal effect; 0% is about no effect; nearly all actives have a fitted effect of over 55% in size
* hit, by the source's call; u = inconclusive; x = not tested or not shown; [ ] = remark or other dose. A selection: hits, their analogues and other compounds. The true share with any hit is near 8%.

SMILES	Lassa entry inh	FMDV inh	HCV inh	HCMV antiviral	Marburg entry inh	SARS PLpro yeast
COc1cc(C2C(=O)N(C3CCCCC3)CC(=O)N2Cc2ccc(C)cc2)ccc1OC(C)C (stereo not given)	u	-17%	x	-3	x	x
CC=COC(=O)N[C@@H](c1ccccc1)[C@]1(C(C)=O)CCOC1=O	x	x	x	x	7%[14.2 µM]	x
COc1cc(O)c(C(C)=O)c(OC)c1	x	-25%	10%	u	x	x
COc1cc(NC(=O)Cn2c(=O)n(Cc3ccccc3OC)c(=O)c3cccnc32)cc(OC)c1	x	u	x	-17	u	x
Cn1c(=O)c2c(nc(Oc3ccc4ccccc4c3)n2C)n(C)c1=O	6%	-17%	-15%	-76*	-13%	1%
Cc1ccccc1OCC(=O)Nc1ccc2c(c1)Cc1ccccc1-2	15%	21%	16%	39	4%	14%
COC(=O)C1=C(C(=O)OC)[C@]2([C@H]3CCCCN[C@@H](Cc4ccccc4)C(=O)N3Cc3ccccc3)C=C[C@H]1O2	x	u	11µM*	-70*	x	0%
COc1cc(CNc2ccc3[nH]c(=O)[nH]c3c2)ccc1OCC(=O)NC(C)(C)C	u	-5%	11%	-16	-20%	-9%
Fc1cccc(Nc2ncnc3c2cnn3-c2ccccc2)c1	x	-17%	u	-31	x	-6%
CN(C)c1cccc(Nc2cc3c(cn2)cc(-c2cnn(C)c2)n3C)c1	x	x	x	-32	x	x
Cc1cccc(N2C(=O)c3cccc4c(N(C)CCO)ccc(c34)C2=O)c1	-8%	u	11µM*	x	u	-3%
COc1ccccc1C(=O)COC(=O)c1ccc(-n2cnnn2)cc1	11%	22%	10µM*	-18	1%	0%
COc1cccc(C(=O)CC(=O)C(=O)Nc2ccc(C)cc2Cl)c1	29%[46.1 µM]	-18%	12%	-13	-29%[46.1 µM]	6%
Cc1cccc(-c2nc(SCC(=O)NCC3CCCO3)c3c(=O)n(C)c(=O)n(C)c3n2)c1 (stereo not given)	-6%[46.1 µM]	0%	x	9	x	x
COc1ccc(C2CC(c3ccccc3)=NN2C(=O)COC(=O)c2nc3nc(C)cc(C)n3n2)cc1 (stereo not given)	-7%	4%	10µM*	13	23%[46.1 µM]	3%
CC(C)NC(=O)c1ccc(COc2cc(Cl)ccc2Cl)o1	-12%[46.1 µM]	-7%	11µM*	9	u	-4%
COc1ccc(CNS(=O)(=O)c2cc(Br)cc3c2N(C(C)=O)C(C)C3)cc1 (stereo not given)	-6%	18%	19%	-39	-19%[46.1 µM]	-2%
COCCn1ccc2c(OCC(=O)NCCc3ccccc3)cccc2c1=O	u	32%	10µM*	-4	-18%[46.1 µM]	0%
C=C(C)[C@@H]1CC=C(CN2CCC(N3CCC(C(=O)N4CCCC4)CC3)CC2)CC1	u	u	u	u	u	-4%
CN1CCc2c(sc(N)c2C(=O)c2ccc(Cl)cc2)C1	-1%[46.1 µM]	-1%	-7%	-18	1%[46.1 µM]	1%
C/C(=N\NC(=O)c1cccc(N/N=C(\C)c2cc(O)ccc2O)c1)c1cc(O)ccc1O	u	0%	u	-78*	u	0%
CCCS(=O)(=O)NCCc1sc2nc(-c3ccc(F)cc3)nn2c1C	-13%[46.1 µM]	-17%	x	-71*	x	x
CN(C)C(=O)c1cccc(-c2cnc3c(NC=O)cc(-c4cccc(C(F)(F)F)c4)cn23)c1	x	32µM*	x	u	x	x
CCN(Cc1ccncc1)Cc1nc(-c2ccc(C(=O)OC)cc2)no1	-14%	-20%	0%	-24	u	0%
Cc1ccc(NC2=CC(=O)C(=O)c3ccccc32)cc1	u	-39%	10µM*	-104*	u	-54%
SMILES	Lassa entry inh	FMDV inh	HCV inh	HCMV antiviral	Marburg entry inh	SARS PLpro yeast
Cn1c(=O)oc2cc(S(=O)(=O)N3CCCC(C(=O)N4CCN(c5ccccc5F)CC4)C3)ccc21 (stereo not given)	5%[46.1 µM]	20µM*	x	-6	1%[46.1 µM]	x
CCOC(=O)C1(CC2CCCCO2)CCN(C(=O)Nc2ccccc2CC)CC1 (stereo not given)	x	-18%	9%	-65*	x	-1%
CCOC(=O)C(C)N1C(=O)S/C(=C/c2cc(C)n(-c3ccccn3)c2C)C1=O (stereo not given)	5%	-11%	10µM*	24	u	-3%
COC(=O)c1c(-c2ccc(C)cc2)csc1NC(=O)Cc1ccc(OC)c(OC)c1	u	u	u	-65*	u	2%
Cc1ccc2nc3sc(C(=O)N4CCCc5ccccc54)c(N)c3cc2c1	u	12%	u	-90*	u	-2%
C=CC(C)(C)c1c(O)c(CC=C(C)C)c(O)c2c(=O)c3ccc(O)c(O)c3oc12	x	u	11µM*	x	x	x
CC(=O)NS(=O)(=O)c1ccc(NC(=O)c2cccc(S(=O)(=O)N3CCc4ccccc43)c2)cc1	-5%	-3%	-7%	-23	-1%	0%
NC(=O)CCCn1c(C(=O)c2ccc(Cl)cc2)c2ccc([N+](=O)[O-])cc2[n+]1[O-]	x	-3%	u	u	x	2%
CCOC(=O)c1c(NC(=O)CN2CCCCC2)sc2c1CCC(C=O)=C2Cl	-13%	u	2.2µM*	14	16%	3%
CCOCCCNC(=O)c1ccc(-n2c(-c3ccccc3)cc3c2CCCCC3)cc1	-8%[46.1 µM]	25%	x	u	x	x
CC[C@H](C)[C@@H]1NC(=O)[C@H]([C@@H](C)CC)NC(=O)[C@@H](CC(C)C)NC(=O)[C@H](Cc2ccccc2)NC(=O)[C@H](Cc2ccccc2)NC(=O)[C@@H]2CCCN2C(=O)[C@@H]2CCCN2C(=O)[C@H](C(C)C)NC(=O)[C@H](CC(C)C)NC1=O	x	-10%	-25%	-80*	x	-4%
O=C(CSc1ccc(Cl)cc1)c1ccco1	-31%	19%	-21%	x	-2%	-7%
COC(=O)C(c1ccc(OC)c(OC)c1)C1c2ccccc2C=C(C)N1C(=O)OC (stereo not given)	u	x	x	x	11%[14.2 µM]	x
O=C(C[n+]1ccccc1)N1c2ccccc2Sc2ccccc21	x	7%	u	-75*	-9%[46.1 µM]	0%
CCCCCn1c(=O)c2ccccc2n2c(CCl)nnc12	-8%	20µM*	-25%	-12	-14%[14.2 µM]	-3%
S=C(Nc1ccc(Cl)cc1)Nc1cccc2cnccc12	u	-6%	u	-98*	u	-98%
OC(CN1CCCCC1)Cn1c2ccc(Cl)cc2c2cc(Cl)ccc21 (stereo not given)	-29%	u	u	-15	10µM*	0%
COc1ccc(S(=O)(=O)N(C)c2ccc(C(=O)NCCC(C)C)cc2)cc1	8.2µM*	-16%	-11%	39	-4%	-7%
Cc1cccc(N2CCN(c3ncnc4c3nc3n4CCCCC3)CC2)c1C	-16%[46.1 µM]	-14%	x	-28	x	x
CCOC(=O)Cn1c(S(=O)(=O)Cc2ccccc2)nc2ccccc21	5%	-6%	1%	6	0%	-3%
COc1ccc(NC(=O)CSC2=Nc3ccccc3C3=NC(CC(=O)NCc4ccc(F)cc4)C(=O)N23)cc1 (stereo not given)	5%[46.1 µM]	-15%	x	8	x	x
COc1cccc(-c2noc(-c3cccnc3)n2)c1	u	26%	19%	93	u	5%
Nc1ccc(S(=O)(=O)NC(Cc2ccccc2)C(=O)O)cc1 (stereo not given)	x	0%	5%	6	x	-5%
CCCCCCCCOc1ccc(C2CC(=O)NC2=O)cc1 (stereo not given)	x	-7%	25%	20	x	-14%
COC(=O)c1ccccc1Sc1ncnc2onc(C)c12	-10%	28µM*	u	-23	u	0%
CC(C)Oc1ccc(Br)cc1C(=O)N/N=C/c1c[nH]c2ccccc12	-13%[46.1 µM]	-9%	10µM*	-29	u	-4%
CCN(C(=O)c1nn(-c2ccc(OC)c(Cl)c2)c(=O)c2c1c1ccccc1n2C)c1cc(OC)ccc1OC	7%[46.1 µM]	u	x	9	u	x
COc1ccc(OCc2n(CC(=O)OC3CC(C)CCC3C(C)C)c3ccccc3[n+]2C)cc1 (stereo not given)	x	u	u	-103*	x	-6%
